# Experimental data published in article PMC7862700, “An all-to-all approach to the identification of sequence-specific readers for epigenetic DNA modifications on cytosine”.
# Key:
# Assay in all cases: DAPPL (digital affinity profiling via proximity ligation, sequencing); 10 mM Tris-HCl pH 7.5, 50 mM NaCl, 1 mM DTT, 4% glycerol, room temperature, 30 min; GST-TFs on glutathione beads, 16-mer random dsDNA library, 0.1% formaldehyde crosslink after washing; high values mean tight binding
# FLI1 = target: T1, FLI1 (Homo sapiens, UniProt Q01543 1-452); conditions: protein: recombinant; tags: N-terminal GST; dsDNA, one strand shown
# T1 sequence: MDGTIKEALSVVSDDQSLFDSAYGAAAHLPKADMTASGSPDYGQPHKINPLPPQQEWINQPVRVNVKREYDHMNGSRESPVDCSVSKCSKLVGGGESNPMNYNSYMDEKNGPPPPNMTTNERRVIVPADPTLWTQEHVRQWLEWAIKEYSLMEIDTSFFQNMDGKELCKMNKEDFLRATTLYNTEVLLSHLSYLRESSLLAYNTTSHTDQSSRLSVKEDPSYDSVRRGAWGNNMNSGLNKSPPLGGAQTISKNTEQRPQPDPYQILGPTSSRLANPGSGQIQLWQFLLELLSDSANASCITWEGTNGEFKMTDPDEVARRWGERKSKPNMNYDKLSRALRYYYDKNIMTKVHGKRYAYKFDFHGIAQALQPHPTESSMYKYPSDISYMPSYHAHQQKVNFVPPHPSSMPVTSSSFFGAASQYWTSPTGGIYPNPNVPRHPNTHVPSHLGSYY
# Outline: (§1)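 After expression in yeast as GST fusions, human transcription factors were bound to glutathione beads, DNA-barcoded and mixed with a tag-only sample. The pools were incubated with 200 nmole of a 16-mer random double-stranded DNA library in Tris/NaCl/DTT/glycerol buffer (30 min, room temperature), washed and crosslinked with 0.1% formaldehyde. Proximity ligation with BsaI/T4 ligase ran for 1 h at 37 °C, before PCR amplification and sequencing on an Illumina NextSeq500. Binding signal is a hexamer's read frequency for a factor divided by its frequency for the tag-only sample.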
# ELK1 = target: T2, ELK1 (Homo sapiens, UniProt P19419 1-428); conditions: protein: recombinant; tags: N-terminal GST; dsDNA, one strand shown
# T2 sequence: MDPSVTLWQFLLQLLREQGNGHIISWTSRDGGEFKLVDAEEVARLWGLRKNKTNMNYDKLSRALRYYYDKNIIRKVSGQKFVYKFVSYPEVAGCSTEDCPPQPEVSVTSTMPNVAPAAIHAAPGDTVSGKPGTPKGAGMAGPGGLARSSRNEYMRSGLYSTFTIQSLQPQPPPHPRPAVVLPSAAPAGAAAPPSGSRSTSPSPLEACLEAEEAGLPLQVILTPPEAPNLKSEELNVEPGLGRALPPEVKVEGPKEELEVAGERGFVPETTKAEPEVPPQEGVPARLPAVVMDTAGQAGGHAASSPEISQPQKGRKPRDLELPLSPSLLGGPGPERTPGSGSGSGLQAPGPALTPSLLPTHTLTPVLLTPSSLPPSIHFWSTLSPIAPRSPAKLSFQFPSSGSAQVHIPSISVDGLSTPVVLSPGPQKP
# Outline: as §1
# GABPA = target: T3, GABPA (Homo sapiens, UniProt Q06546 1-454); conditions: protein: recombinant; tags: N-terminal GST; dsDNA, one strand shown
# T3 sequence: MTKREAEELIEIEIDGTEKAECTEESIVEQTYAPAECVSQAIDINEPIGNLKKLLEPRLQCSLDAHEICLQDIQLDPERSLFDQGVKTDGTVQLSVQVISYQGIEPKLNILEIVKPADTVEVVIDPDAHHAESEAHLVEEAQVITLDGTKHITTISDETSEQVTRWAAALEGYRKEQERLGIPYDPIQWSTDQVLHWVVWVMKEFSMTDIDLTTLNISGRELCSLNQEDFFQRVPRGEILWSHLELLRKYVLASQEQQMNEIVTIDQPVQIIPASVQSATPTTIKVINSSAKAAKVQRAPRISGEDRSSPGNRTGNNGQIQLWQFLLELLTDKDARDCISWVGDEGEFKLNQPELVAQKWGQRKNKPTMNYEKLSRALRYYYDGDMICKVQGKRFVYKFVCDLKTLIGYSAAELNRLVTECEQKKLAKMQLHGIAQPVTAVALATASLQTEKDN
# Outline: as §1
# ERG = target: T4, ERG (Homo sapiens, UniProt P11308 1-479); conditions: protein: recombinant; tags: N-terminal GST; dsDNA, one strand shown
# T4 sequence: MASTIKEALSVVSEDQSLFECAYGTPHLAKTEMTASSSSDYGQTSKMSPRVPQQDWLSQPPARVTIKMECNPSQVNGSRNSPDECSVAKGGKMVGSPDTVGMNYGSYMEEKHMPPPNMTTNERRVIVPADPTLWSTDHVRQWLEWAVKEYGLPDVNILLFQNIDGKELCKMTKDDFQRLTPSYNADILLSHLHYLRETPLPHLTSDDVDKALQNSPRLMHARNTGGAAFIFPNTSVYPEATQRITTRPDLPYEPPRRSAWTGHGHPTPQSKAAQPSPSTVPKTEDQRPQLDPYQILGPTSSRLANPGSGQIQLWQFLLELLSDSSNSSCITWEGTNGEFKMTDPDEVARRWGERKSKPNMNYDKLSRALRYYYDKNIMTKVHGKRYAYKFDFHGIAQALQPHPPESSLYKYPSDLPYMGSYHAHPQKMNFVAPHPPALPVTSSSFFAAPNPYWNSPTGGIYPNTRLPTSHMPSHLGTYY
# Outline: as §1
# ELF1 = ELF1 (Homo sapiens, UniProt P32519 1-619); conditions: protein: recombinant; tags: N-terminal GST; dsDNA, one strand shown
# Outline: as §1
# EHF = target: T5, EHF (Homo sapiens, UniProt Q9NZC4 1-300); conditions: protein: recombinant; tags: N-terminal GST; dsDNA, one strand shown
# T5 sequence: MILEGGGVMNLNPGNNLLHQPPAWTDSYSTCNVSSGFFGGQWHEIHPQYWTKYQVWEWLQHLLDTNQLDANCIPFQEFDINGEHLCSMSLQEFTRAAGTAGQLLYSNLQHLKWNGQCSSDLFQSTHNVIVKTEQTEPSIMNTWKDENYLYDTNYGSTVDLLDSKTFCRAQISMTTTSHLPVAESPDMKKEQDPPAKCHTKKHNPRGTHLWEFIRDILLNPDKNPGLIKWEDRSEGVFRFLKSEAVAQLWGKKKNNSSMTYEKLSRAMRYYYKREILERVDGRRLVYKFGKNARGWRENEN
# Outline: as §1
# SPI1 = SPI1 (Homo sapiens, UniProt P17947 1-270); conditions: protein: recombinant; tags: N-terminal GST; dsDNA, one strand shown
# Outline: as §1
# SPIB = SPIB (Homo sapiens, UniProt Q01892 1-262); conditions: protein: recombinant; tags: N-terminal GST; dsDNA, one strand shown
# Outline: as §1
# ELK3 = target: T6, ELK3 (Homo sapiens, UniProt P41970 1-407); conditions: protein: recombinant; tags: N-terminal GST; dsDNA, one strand shown
# T6 sequence: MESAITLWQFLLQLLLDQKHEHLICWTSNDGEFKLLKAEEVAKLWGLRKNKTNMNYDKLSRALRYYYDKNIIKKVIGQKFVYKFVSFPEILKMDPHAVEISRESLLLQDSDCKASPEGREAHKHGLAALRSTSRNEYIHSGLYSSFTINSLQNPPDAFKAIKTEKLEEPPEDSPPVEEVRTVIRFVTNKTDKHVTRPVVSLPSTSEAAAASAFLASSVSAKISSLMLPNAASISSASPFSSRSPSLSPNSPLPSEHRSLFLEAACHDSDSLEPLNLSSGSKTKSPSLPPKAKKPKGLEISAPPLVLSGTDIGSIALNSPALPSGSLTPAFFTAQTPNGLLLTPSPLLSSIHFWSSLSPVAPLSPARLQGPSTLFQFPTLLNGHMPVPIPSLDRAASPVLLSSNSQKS
# Outline: as §1
# FEV = target: T7, FEV (Homo sapiens, UniProt Q99581 1-238); conditions: protein: recombinant; tags: N-terminal GST; dsDNA, one strand shown
# T7 sequence: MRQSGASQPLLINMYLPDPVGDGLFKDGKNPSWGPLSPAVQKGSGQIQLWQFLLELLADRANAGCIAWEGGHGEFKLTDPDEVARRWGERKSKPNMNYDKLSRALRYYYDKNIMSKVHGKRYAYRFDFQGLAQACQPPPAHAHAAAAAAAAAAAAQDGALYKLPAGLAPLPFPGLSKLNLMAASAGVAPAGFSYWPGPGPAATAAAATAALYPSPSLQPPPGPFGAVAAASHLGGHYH
# Outline: as §1
# ETV5 = ETV5 (Homo sapiens, UniProt P41161 1-510); conditions: protein: recombinant; tags: N-terminal GST; dsDNA, one strand shown
# Outline: as §1
# HSF1 = HSF1 (Homo sapiens, UniProt Q00613 1-529); conditions: protein: recombinant; tags: N-terminal GST; chain copies: 3; dsDNA, one strand shown
# Outline: as §1
# SPIC = target: T8, SPIC (Homo sapiens, UniProt Q8N5J4 1-248); conditions: protein: recombinant; tags: N-terminal GST; dsDNA, one strand shown
# T8 sequence: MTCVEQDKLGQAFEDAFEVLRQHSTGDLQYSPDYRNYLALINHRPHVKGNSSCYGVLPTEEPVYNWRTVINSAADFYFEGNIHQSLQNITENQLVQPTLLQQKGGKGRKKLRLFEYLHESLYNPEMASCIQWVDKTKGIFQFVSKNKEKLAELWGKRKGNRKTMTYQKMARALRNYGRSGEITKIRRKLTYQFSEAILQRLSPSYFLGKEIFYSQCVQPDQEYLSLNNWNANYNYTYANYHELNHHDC
# Outline: as §1
# ELF4 = ELF4 (Homo sapiens, UniProt Q99607 1-663); conditions: protein: recombinant; tags: N-terminal GST; dsDNA, one strand shown
# Outline: as §1
# ELK4 = target: T9, ELK4 (Homo sapiens, UniProt P28324-2 1-405); conditions: protein: recombinant; tags: N-terminal GST; dsDNA, one strand shown
# T9 sequence: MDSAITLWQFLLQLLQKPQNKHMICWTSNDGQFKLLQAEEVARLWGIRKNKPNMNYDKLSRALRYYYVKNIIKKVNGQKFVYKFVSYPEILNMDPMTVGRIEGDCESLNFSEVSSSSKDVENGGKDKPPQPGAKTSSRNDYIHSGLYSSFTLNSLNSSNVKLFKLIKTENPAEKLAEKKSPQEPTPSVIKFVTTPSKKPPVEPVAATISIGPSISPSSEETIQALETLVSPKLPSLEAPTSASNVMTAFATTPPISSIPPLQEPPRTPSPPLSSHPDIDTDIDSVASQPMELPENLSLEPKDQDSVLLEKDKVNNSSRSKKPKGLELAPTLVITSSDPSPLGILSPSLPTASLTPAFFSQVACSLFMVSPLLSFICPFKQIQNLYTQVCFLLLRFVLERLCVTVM
# Outline: as §1
# ETV2 = target: T10, ETV2 (Homo sapiens, UniProt O00321 1-342); conditions: protein: recombinant; tags: N-terminal GST; dsDNA, one strand shown
# T10 sequence: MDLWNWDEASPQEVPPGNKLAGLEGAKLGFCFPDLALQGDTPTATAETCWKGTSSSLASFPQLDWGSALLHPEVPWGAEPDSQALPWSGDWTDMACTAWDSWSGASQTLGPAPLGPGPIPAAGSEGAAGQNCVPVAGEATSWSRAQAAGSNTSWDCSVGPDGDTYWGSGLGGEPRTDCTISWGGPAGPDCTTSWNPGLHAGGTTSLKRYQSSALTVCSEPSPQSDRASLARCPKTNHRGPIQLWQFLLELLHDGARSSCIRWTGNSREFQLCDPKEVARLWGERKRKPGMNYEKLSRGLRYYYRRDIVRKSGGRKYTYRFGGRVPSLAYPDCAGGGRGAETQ
# Outline: as §1
# ELF3 = target: T11, ELF3 (Homo sapiens, UniProt P78545 1-371); conditions: protein: recombinant; tags: N-terminal GST; dsDNA, one strand shown
# T11 sequence: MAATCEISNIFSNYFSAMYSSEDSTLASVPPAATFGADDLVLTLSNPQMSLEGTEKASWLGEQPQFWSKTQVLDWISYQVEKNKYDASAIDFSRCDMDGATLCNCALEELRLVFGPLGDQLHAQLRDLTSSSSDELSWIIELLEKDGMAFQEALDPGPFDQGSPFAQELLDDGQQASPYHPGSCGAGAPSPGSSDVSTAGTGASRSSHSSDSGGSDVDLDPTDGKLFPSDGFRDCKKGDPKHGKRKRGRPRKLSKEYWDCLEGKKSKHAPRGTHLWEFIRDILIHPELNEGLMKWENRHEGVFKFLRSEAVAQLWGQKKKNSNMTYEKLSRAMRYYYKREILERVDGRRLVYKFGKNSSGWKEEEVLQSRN
# Outline: as §1
# CRX = CRX (Homo sapiens, UniProt O43186 1-299); conditions: protein: recombinant; tags: N-terminal GST; dsDNA, one strand shown
# Outline: as §1
# ETV1 = ETV1 (Homo sapiens, UniProt P50549 1-477); conditions: protein: recombinant; tags: N-terminal GST; dsDNA, one strand shown
# Outline: as §1
# HSF1, sequence (Q00613 whole entry): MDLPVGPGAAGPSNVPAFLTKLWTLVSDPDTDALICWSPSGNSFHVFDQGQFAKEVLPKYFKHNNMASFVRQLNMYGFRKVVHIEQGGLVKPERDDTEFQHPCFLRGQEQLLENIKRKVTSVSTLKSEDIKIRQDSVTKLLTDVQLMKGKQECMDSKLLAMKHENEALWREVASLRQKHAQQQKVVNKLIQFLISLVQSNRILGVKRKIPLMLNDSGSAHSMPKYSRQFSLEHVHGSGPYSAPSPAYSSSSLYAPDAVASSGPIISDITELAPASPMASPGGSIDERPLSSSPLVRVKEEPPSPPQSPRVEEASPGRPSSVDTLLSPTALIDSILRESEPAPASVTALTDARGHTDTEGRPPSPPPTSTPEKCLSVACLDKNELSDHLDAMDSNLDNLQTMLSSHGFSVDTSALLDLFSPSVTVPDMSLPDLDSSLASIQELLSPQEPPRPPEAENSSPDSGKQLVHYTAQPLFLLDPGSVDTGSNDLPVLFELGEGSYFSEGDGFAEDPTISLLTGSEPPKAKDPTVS
# ETV1, sequence (P50549 whole entry): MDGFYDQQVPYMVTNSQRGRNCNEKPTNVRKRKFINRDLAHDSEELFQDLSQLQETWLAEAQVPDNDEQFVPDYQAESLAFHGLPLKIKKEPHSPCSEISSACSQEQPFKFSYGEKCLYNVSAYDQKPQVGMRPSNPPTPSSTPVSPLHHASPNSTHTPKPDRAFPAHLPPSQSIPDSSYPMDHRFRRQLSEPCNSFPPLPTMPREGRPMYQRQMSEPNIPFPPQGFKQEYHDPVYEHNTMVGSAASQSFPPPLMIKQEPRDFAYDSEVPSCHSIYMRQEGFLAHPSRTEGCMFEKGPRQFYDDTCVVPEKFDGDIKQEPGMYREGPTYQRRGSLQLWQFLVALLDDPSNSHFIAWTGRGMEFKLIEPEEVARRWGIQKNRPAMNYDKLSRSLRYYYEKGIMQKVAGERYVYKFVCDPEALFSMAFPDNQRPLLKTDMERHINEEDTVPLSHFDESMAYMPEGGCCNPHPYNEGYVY
# CRX, sequence (O43186 whole entry): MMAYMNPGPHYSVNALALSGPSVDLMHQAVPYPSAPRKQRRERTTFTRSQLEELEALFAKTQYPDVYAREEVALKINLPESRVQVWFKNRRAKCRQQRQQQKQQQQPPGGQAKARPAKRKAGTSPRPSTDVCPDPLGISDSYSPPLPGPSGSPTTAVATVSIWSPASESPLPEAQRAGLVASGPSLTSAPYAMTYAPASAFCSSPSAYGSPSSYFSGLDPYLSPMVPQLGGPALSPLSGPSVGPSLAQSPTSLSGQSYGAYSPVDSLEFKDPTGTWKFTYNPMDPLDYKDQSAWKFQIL
# ETV5, sequence (P41161 whole entry): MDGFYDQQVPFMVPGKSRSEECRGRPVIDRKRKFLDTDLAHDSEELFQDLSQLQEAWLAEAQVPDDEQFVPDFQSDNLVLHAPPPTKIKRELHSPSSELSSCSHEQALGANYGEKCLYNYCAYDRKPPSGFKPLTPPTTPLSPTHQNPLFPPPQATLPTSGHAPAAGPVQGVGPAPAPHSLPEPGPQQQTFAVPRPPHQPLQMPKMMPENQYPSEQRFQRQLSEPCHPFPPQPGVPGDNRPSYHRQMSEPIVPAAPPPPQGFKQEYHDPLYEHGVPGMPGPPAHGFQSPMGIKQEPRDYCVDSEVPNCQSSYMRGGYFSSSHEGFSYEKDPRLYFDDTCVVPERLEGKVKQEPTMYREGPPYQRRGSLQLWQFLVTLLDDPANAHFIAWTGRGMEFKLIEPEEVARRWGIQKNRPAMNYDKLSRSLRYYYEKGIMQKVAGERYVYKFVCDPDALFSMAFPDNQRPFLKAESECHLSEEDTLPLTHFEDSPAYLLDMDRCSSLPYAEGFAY
# ELF4, sequence (Q99607 whole entry): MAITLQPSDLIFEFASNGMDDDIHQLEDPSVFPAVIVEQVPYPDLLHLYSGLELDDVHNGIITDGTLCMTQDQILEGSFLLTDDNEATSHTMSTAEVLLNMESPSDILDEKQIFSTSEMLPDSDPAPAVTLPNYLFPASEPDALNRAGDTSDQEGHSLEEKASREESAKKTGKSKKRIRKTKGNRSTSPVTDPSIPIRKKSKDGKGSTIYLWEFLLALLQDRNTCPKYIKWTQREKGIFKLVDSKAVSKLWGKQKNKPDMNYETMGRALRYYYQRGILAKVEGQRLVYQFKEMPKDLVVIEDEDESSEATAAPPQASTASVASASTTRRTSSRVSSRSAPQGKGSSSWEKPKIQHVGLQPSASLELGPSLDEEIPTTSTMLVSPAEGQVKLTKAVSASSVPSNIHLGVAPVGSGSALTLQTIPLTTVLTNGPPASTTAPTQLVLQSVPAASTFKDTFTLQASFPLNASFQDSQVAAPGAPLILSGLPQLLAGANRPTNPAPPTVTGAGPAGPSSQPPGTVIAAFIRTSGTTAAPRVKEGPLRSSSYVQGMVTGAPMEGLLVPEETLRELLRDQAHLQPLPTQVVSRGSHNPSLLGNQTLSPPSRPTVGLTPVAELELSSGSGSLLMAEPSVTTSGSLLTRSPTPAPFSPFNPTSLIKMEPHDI
# ELF1, sequence (P32519 whole entry): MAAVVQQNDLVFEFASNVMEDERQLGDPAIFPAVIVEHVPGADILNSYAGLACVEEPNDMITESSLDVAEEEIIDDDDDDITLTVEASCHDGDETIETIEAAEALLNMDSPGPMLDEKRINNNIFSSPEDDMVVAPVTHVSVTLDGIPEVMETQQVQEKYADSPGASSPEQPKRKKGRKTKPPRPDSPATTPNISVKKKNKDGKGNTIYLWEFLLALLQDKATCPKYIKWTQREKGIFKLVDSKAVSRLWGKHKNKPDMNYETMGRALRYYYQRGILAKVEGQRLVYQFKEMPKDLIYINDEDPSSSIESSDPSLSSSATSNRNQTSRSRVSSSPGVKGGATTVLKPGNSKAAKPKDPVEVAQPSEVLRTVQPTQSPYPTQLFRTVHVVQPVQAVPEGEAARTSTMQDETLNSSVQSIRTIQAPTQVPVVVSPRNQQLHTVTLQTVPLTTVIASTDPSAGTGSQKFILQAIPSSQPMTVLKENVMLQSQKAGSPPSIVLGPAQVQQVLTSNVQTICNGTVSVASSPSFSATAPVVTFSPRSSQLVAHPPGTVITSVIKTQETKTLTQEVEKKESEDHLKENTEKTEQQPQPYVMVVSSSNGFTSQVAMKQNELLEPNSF
# SPIB, sequence (Q01892 whole entry): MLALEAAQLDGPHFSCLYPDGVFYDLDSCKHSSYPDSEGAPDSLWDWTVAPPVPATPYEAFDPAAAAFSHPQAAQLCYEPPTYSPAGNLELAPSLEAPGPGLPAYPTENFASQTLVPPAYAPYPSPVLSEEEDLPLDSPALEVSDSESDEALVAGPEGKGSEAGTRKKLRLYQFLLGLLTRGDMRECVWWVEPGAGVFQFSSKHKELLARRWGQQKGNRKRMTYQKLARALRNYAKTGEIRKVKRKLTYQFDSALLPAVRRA
sequence,measurement,setting,value
CGCCTC,binding signal,FLI1,"1.47 fold enrichment (6-mer frequency, TF over GST control)"
same,binding signal,ELK1,"1.49 fold enrichment (6-mer frequency, TF over GST control)"
same,binding signal,GABPA,"1.41 fold enrichment (6-mer frequency, TF over GST control)"
same,binding signal,ERG,"1.39 fold enrichment (6-mer frequency, TF over GST control)"
same,binding signal,ELF1,"1.49 fold enrichment (6-mer frequency, TF over GST control)"
same,binding signal,EHF,"1.4 fold enrichment (6-mer frequency, TF over GST control)"
same,binding signal,SPI1,"1.27 fold enrichment (6-mer frequency, TF over GST control)"
same,binding signal,SPIB,"1.51 fold enrichment (6-mer frequency, TF over GST control)"
same,binding signal,ELK3,"1.46 fold enrichment (6-mer frequency, TF over GST control)"
same,binding signal,FEV,"1.45 fold enrichment (6-mer frequency, TF over GST control)"
same,binding signal,ETV5,"1.4 fold enrichment (6-mer frequency, TF over GST control)"
same,binding signal,HSF1,"1.1 fold enrichment (6-mer frequency, TF over GST control)"
same,binding signal,SPIC,"1.33 fold enrichment (6-mer frequency, TF over GST control)"
same,binding signal,ELF4,"1.39 fold enrichment (6-mer frequency, TF over GST control)"
same,binding signal,ELK4,"1.14 fold enrichment (6-mer frequency, TF over GST control)"
same,binding signal,ETV2,"1.51 fold enrichment (6-mer frequency, TF over GST control)"
same,binding signal,ELF3,"1.49 fold enrichment (6-mer frequency, TF over GST control)"
same,binding signal,CRX,"1.05 fold enrichment (6-mer frequency, TF over GST control)"
same,binding signal,ETV1,"1.42 fold enrichment (6-mer frequency, TF over GST control)"
